Measurements published in PubChem BioAssay AID1508600 (Functional Genomics Laboratory (NCATS/FGL), 2020).
The whole screen tested about 53,000 sequences, of which about 3,700 (7%) were called active. This is one part of a sample in which actives are shown more often than they occur.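 Rule for the calls: active = gene knockdowns whose robust z-score for IL-1 alpha signal is at least 2 or at most -2, so actives lie on both sides; inactive = the rest.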

Assay: Components of the Cytosolic LPS Sensing Pathway: Gene Identification via Genome-wide siRNA Screen;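 note: robust z of the log signal after scaling to non-targeting control siRNA wells of the plate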
Details: RAW264.7 macrophages, IL-1a HTRF, actives lie on both sides, screened at 100 nM (by protocol), cells primed 5 h with Pam3CSK4 first
Method in brief: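 Supernatant IL-1a by HTRF from RAW264.7 cells primed with Pam3CSK4 (5 hours) and transfected with LipidA (24 hour) after 48h siRNA knockdown at 100 nM; cell viability checked with CellTiter-Glo.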

| Sequence | z-score |
| --- | --- |
| CCCAGAAGACCCGAACUUUTT against E130006D01Rik | 0.378 (inactive) |
| GGAAGGAACUCAAGAAGACTT against Ifrd1 | 2.13 (active) |
| GGCUCAUUCCUCUUCUUCCTT against Serhl | -3.08 (active) |
| ACAAAUCCACGUGCAAUGUTT against Cyp2d9 | 0.943 (inactive) |
| GGGUGACAACCAAAGACUGTT against Mill1 | 0.174 (inactive) |
| GCAAGCUAGAGAAAAUCAGTT against Serpinb3b | -0.231 (inactive) |
| GGAUCAAUUGACCACAAACTT against Magi3 | 0.164 (inactive) |
| GCUUGUUUACAUCGGACUUTT against Samt2 | 0.9 (inactive) |
| GGAGAAAUGUUGUUGUCUUTT against Kcng3 | -0.327 (inactive) |
| GAACACCCUGCCGACCAAATT against Tmsb10 | -0.242 (inactive) |
| GGGAACAAACCUUGAUUCUTT against Adam24 | 3.49 (active) |
| GGAGAAUGACUAGGUAAUCTT against A130010J15Rik | 1.27 (inactive) |
| CGAAAGCUAAACUAAAAGATT against Stimate | 0.539 (inactive) |
| GGAAACUGUUGAAUCUUGUTT against Smad5 | 1.42 (inactive) |
| GCUAAUUGUUCACUAAAGGTT against 1700029H14Rik | 0.655 (inactive) |
| GGAUCCUUUGGUUAUAAGATT against Nav1 | -1.28 (inactive) |
| GGUUAAAAUGUUGAUUGCUTT against Ndrg4 | -0.654 (inactive) |
| GGAACUUGGCCUACUUAUGTT against C130071C03Rik | 0.718 (inactive) |
| GGACAAUGAAGAUUUGGAATT against Ush2a | -0.669 (inactive) |
| GCUAUGUGGACGUGACCUATT against Chrnb4 | -0.739 (inactive) |
| GGCUAUCAUGAACUUGGAUTT against Gpd2 | -0.57 (inactive) |
| GCCUCAAUUCCUCUACGCUTT against Sytl1 | -1.34 (inactive) |

| Sequence | z-score |
| --- | --- |
| GGUUGUUGGAAAAAUAGAUTT against Tmem175 | -0.0383 (inactive) |
| GGAACAGGUGAUCCGCUACTT against Lzts2 | 1.26 (inactive) |
| CCUAGGUUUGAAGACUCCCTT against Asphd2 | -2.03 (active) |
| GCUUUAGGUAUGGUCCUAATT against A430072C10Rik | 1.23 (inactive) |
| GCCACAGGAUGCUAGCAAATT against Bex2 | 0.282 (inactive) |
| GGUUUUUCAGUGACACAUGTT against Vmn1r192 | 2.26 (active) |
| GUAUGCUAGCAUGAUCAACTT against Ndufa3 | 1.05 (inactive) |
| GGAAAACAAGUGGAAAGGGTT against C130071C03Rik | 1.54 (inactive) |
| GCAAUGUGUAUCAGCCGACTT against Gprc5b | 3.38 (active) |
| GUGUCAACCUAAGCUUGGCTT against Tlx3 | -1.19 (inactive) |
| CCUGGAAUGUAUUUGUUAUTT against Nkain2 | 0.0256 (inactive) |
| GGCUUGGAAUGACACUACUTT against Maged1 | -1.12 (inactive) |
| GGAAGAAAUGCAGGUGUGGTT against Gab3 | -2.15 (active) |
| GGUCACCAGUACCUAUGGATT against Bricd5 | -2.17 (active) |
| GGAGGAGCUGGAGAAAACATT against Psd4 | -0.43 (inactive) |
| GGACAUGUCGGAUGGCUUCTT against P4ha1 | 0.212 (inactive) |
| GGAAAAUAGGGCGACAAAUTT against Tdrd7 | 0.673 (inactive) |
| GGCUGUGCAUUAUAUCCUUTT against Lhfpl1 | 1.2 (inactive) |
| GGUUCACUCCUGAUACCACTT against Ddo | 1.29 (inactive) |
| GGAGAACUGUAAAUAAACUTT against Duoxa2 | -2.1 (active) |
| GCCGUUAAACAGUUCUCCCTT against Cyb561a3 | -0.455 (inactive) |
| GGAAAUAAUGUUACUGACATT against Zfp445 | -0.178 (inactive) |

| Sequence | z-score |
| --- | --- |
| GGCCAUACGGACCAUGUAUTT against Slc25a19 | -1.25 (inactive) |
| GGCUCUGGAUGAAGAACUUTT against Gfpt2 | 4.13 (active) |
| GGAUAUGUGAAAUGCAUUGTT against Asb9 | 0.219 (inactive) |
| GCUUUUGACGAGCAAGCAGTT against Eme1 | 1.47 (inactive) |
| GCUUCUAGCCUGUAUUGCCTT against Rps8 | 0.31 (inactive) |
| CCCUCCAUGGAAAUGACAUTT against Slit3 | 2.4 (active) |
| GGGAAAAGAGAGUGGUGUATT against Rab27a | -0.26 (inactive) |
| GGAGCUGAAUGUCUGUAGCTT against Mzt2 | -1.31 (inactive) |
| GGAACUUUAUGUGGAAAGATT against Vmn1r235 | -0.449 (inactive) |
| GCUUAGUGACCAUCUCCGUTT against Epop | 0.236 (inactive) |
| GGCUGUCAAGAAGCACAUCTT against Inhba | 1.08 (inactive) |
| GGGAUCAACAUUUACCGAATT against Ablim1 | 0.596 (inactive) |
| GGCAAGAAAGGACCAAUGGTT against Cln8 | 0.206 (inactive) |
| GGAGCAUCUCCUCAUGGAUTT against Actl11 | 2.08 (active) |
| GGCUUCCUCAAGAACUUUCTT against Acly | 0.0643 (inactive) |
| GGAAAAUCUUGACUUCAUCTT against Cbwd1 | -0.316 (inactive) |
| GGUGUGGCUGUUCUGAUGATT against Olfr771 | 0.322 (inactive) |
| GGAACUGGGUCCUCAUUCCTT against Capn1 | -1.6 (inactive) |
| GGGCUGGAAUCUAGGAAGUTT against Ccr10 | 2.68 (active) |
| GGUUUGCCUGUGCUGAUAUTT against Olfr549 | -0.617 (inactive) |
| GGCAUCUUUGGAGACUGGUTT against Sycn | 0.598 (inactive) |
| CCUGAGUCAGAUUCAUUUATT against Pten | 0.292 (inactive) |

| Sequence | z-score |
| --- | --- |
| GGAUUCAUAAAAGAAGCAATT against Zfp90 | 0.8 (inactive) |
| GGGAUGCUUUGUUGCUGUUTT against Olfr836 | 0.296 (inactive) |
| CCCAAACAGACUAGAUCCGTT against Rab20 | 3.37 (active) |
| GGAGAUUCAGAUCAAAGAGTT against Scyl1 | -0.182 (inactive) |
| GCAGCCUAUUACCUCAGACTT against Nwd2 | 1.02 (inactive) |
| GGAGAUCUCAGAGAGUGAGTT against Atn1 | -2.52 (active) |
| GGCCUUGAAGGAGAUGCUATT against Rell2 | 0.887 (inactive) |
| GGAACAUUCUAGAAUCUGUTT against Rps6kb2 | 0.986 (inactive) |
| GGGCAAUGAAUGACAUUGGTT against Gabrd | -0.368 (inactive) |
| GCCAUAUAAUUUGACAGAGTT against Tarm1 | -0.0405 (inactive) |
| CCAGUCCUUGAAAAGAGCUTT against Olfr128 | -2.35 (active) |
| GCAAUUAGUAACUGAGAAUTT against Dpp10 | 0.0628 (inactive) |
| GGUCUGAGUUUUAAACAGUTT against Gmfb | 1.13 (inactive) |
| GGUUGUUAAGCUGAAGCAATT against Prkacb | -0.219 (inactive) |
| GGAAAACUGCGUUUGGAAATT against Neil3 | 0.387 (inactive) |
| GGAAGGACUGUCAAAUGGCTT against Med11 | -0.171 (inactive) |
| CCGAUUUUGUGGCCUCAUGTT against Emg1 | -0.578 (inactive) |
| GGUGCUGUUGAAUUGUGGGTT against Wdr77 | -0.366 (inactive) |
| GGGCAGUAAGGACAGUUUUTT against Oaz1 | 0.406 (inactive) |
| GGCAUUUUUCUUAGUGAUCTT against Olfr1277 | -2.04 (active) |
| GUGUUCAGGAAGCUGGCAGTT against Klra19 | 1.98 (inactive) |
| CCAUCAAAGUCAUCGACGGTT against Birc6 | -0.427 (inactive) |

| Sequence | z-score |
| --- | --- |
| CCUCCUACUGUUUAAUGUUTT against Exd2 | 2.47 (active) |
| GGAAUAUUACCAGUCGGAATT against Marveld3 | 0.469 (inactive) |
| GGAUGACCAUGAAAGCUGUTT against Vps13b | 1.87 (inactive) |
| GGUGAUCCUAAGAAAGUCCTT against Ireb2 | 1.07 (inactive) |
| GCGUGGAUAGUUUCACAGCTT against Fbp1 | -0.142 (inactive) |
| GGACGACUGGAAGUUUUCUTT against 5830411N06Rik | 3.95 (active) |
| GGAACUAAAUAUCCCUAUGTT against Polr3gl | -1.26 (inactive) |
| GGAGACCCACUACAUGACUTT against H2-M2 | -0.982 (inactive) |
| GGCCAUUUGGAAACUAUUATT against Anapc11 | -0.109 (inactive) |
| GGCCUGCUUCAAACAGUUUTT against Slc1a6 | 0.648 (inactive) |
| GGAAGGAAACUACGAAGGUTT against Edn1 | -0.534 (inactive) |
| GCUAUGUGGGUUGUGCUAUTT against Olfr1361 | 0.734 (inactive) |
| GGUACCAGGUAUCUUCAUUTT against Pard6g | 2.95 (active) |
| GGAGUUUGCCAGUCAGAUCTT against Ralgps1 | -2.11 (active) |
| UUCUGUGAUCAUGUCUUCUTT against Tuba1b | -1.6 (inactive) |
| GGAGGACAACAGCAAAACATT against Atoh1 | -1.01 (inactive) |
| GGUGAUUUAGUUGUGUAAATT against Calcr | 0.294 (inactive) |
| GCAUGCACUUAAGAUUCUATT against Lypd6b | 0.595 (inactive) |
| GGACCCAGAUGUGACUGAGTT against Svil | 0.242 (inactive) |
| CCAUACACAUGUAAUUCUCTT against Zmat3 | -0.159 (inactive) |
